The results in this text go back to PubChem BioAssay.

Where “and” joins values, the source holds several entries; their conditions need not be identical. Equal values may be shown once.

The assay in a line: sensitizers of A549 cells to miR-34 induction, primary screen, imaging, A549 dox-inducible miR-34, nuclei and caspase counts (AID 1347080). Further: test concentration not given here. Particulars: A549 miR-34 inducible, Hoechst nuclei count, 48 h; measured here: total cells without miR-34 induction.
Consider `C[C@]12C=CC(=O)C=C1CCC1C2[C@@H](O)C[C@@]2(C)C1CC[C@]2(O)C(=O)COP(=O)(O)O` (some centres not stated), for which the cell count amounted to 7150. Turning to `CC(C)OC(=O)CCC/C=C\C[C@@H]1[C@@H](/C=C/C(O)COc2cccc(C(F)(F)F)c2)[C@H](O)C[C@@H]1O` (some centres not stated), the cell count worked out at 10100. The result for `CC12CCC3c4ccc(O)cc4CCC3C1C[C@H](O)[C@@H]2O` (some centres not stated) reads 8350. With `CC(C)(CO)C(O)C(=O)NCCC(=O)NCCSSCCNC(=O)CCNC(=O)C(O)C(C)(C)CO` (configuration not stated) the figure was 8840.

For the compound `COc1cc(O)cc(C(=O)c2ccccc2)c1S(=O)(=O)O`, the cell count came out at 10000. As to `NCCCC(N)C(=O)O` (configuration not stated), the cell count stood at 9450.

Consider `N[C@@H](CO)c1ccccc1`, for which the cell count came out at 5460. The result for `CC(=O)Oc1cc2c(s1)CCN([C@H](C(=O)C1CC1)c1ccccc1F)C2` reads 8810; that for `Cc1oc(=O)oc1CN1CCN(c2cc3c(cc2F)c(=O)c(C(=O)O)c2n3C(C)C2)CC1` (configuration not stated), 9120; that for `O=C(O)c1ccccc1-c1c2cc(I)c(=O)c(I)c-2oc2c(I)c(O)c(I)cc12`, 9880. With `NC(N)=NCCCC(N)C(=O)O` (configuration not stated) the figure was 9960; with `Cc1cc(=O)c(C(=O)N[C@@H](C(=O)N[C@@H]2C(=O)N3C(C(=O)O)=C(CSc4nnnn4C)CSC23)c2ccc(O)cc2)c[nH]1` (some centres not stated), 9610.

Turning to `CC1(C)O[C@@H]2CC3C4CCC5=CC(=O)C=C[C@]5(C)C4[C@@H](O)C[C@]3(C)[C@]2(C(=O)CO)O1` (some centres not stated), the cell count came out at 6900.

With `C=C(C)C1CC=C(C)CC1` (configuration not stated), the cell count was 9220. The result for `NC(=O)C1CCCN1C(=O)C(Cc1cnc[nH]1)NC(=O)C1CCC(=O)N1` (configuration not stated) reads 9400; that for `OC[C@@H](O)[C@H](O)[C@@H](O)[C@H](O)CO`, 9000; that for `COc1nc(N)nc2c1ncn2C1O[C@H](CO)[C@@H](O)[C@@H]1O` (some centres not stated), 8740.

Consider `Nc1nc(NC2CC2)c2ncn(C3C=C[C@@H](CO)C3)c2n1` (some centres not stated), for which the cell count came out at 8920. With `CCN(CC)C(=O)C1(c2ccccc2)CC1CN` (configuration not stated) the figure was 8890; with `Cc1cc(CC(C)CC(C)(C)C)n(O)c(=O)c1` (configuration not stated) (tested in a mixture with another compound), 2360 and 2770; with `CC1/C=C/C=C/C=C/C=C/C=C/C=C/C=C/C(O[C@@H]2O[C@H](C)[C@H](O)[C@@H](O)[C@@H]2N)CC(O)C(C(=O)O)C(O)CC(=O)CC(O)CC(O)CC(O)CC(=O)CCCC(=O)CC(=O)OC1C(C)CC(C)C(O)CC(=O)c1ccc(N)cc1` (some centres not stated), 6790. As for `CCCC[C@@H](CC)COC(=O)C(C#N)=C(c1ccccc1)c1ccccc1`, the cell count was 8950.

As for `O=C1c2c(O)cccc2[C@@H](O[C@@H]2O[C@H](CO)[C@H](O)[C@@H](O)[C@H]2O)c2cc(CO)cc(O)c21`, the cell count turned out to be 9140. With `Cc1cc2nc3c(=O)[nH]c(=O)nc-3n(C[C@@H](O)[C@@H](O)[C@@H](O)COP(=O)(O)O)c2cc1C` the figure was 9530. Turning to `C#C[C@]1(O)CCC2C3CCc4cc(OC5CCCC5)ccc4C3CC[C@@]21C` (some centres not stated), the cell count stood at 5800. As for `CSCC[C@H](NC(=O)[C@H](Cc1c[nH]c2ccccc12)NC(=O)[C@H](C)NC(=O)OC(C)(C)C)C(=O)N[C@@H](CC(=O)O)C(=O)N[C@@H](Cc1ccccc1)C(N)=O`, the cell count came out at 9610. `C[C@]12CCC(=O)C=C1[C@@H]1C[C@@H]1C1C2CC[C@@]2(C)C1[C@@H]1C[C@@H]1[C@@]21CCC(=O)O1` (some centres not stated): the cell count is 7840.

For the compound `COc1c(O)cc2c(c1O)[C@H]1O[C@H](CO)[C@@H](O)[C@H](O)[C@@H]1OC2=O`, the cell count was found to be 9950. For `CC(C)(O)c1ccccc1CC[C@@H](SC1(CC(=O)O)CC1)c1cccc(/C=C/c2ccc3ccc(Cl)cc3n2)c1`, the cell count is 9450. For the compound `CC(C)C/C=C/C=C\C(=O)N[C@@H](CC(N)=O)C(=O)N[C@@H]1C(=O)N[C@H](c2ccc(O)cc2)C(=O)N[C@H](CCCN)C(=O)N[C@H]([C@H](C)O)C(=O)N[C@@H](c2ccc(O)cc2)C(=O)N[C@H](c2ccc(O)cc2)C(=O)N[C@@H]([C@H](C)O)C(=O)N[C@@H](Cc2ccccc2)C(=O)N[C@H](CCCN)C(=O)N[C@@H](c2ccc(O[C@@H]3O[C@H](CO)[C@H](O)[C@@H](O)[C@@H]3O[C@@H]3O[C@H](CO)[C@@H](O)[C@H](O)[C@H]3O)cc2)C(=O)NC(C(C)O)C(=O)N[C@@H](c2ccc(O)cc2)C(=O)NCC(=O)N[C@@H](CC(C)C)C(=O)N[C@H](C)C(=O)N[C@@H](c2ccc(O)c(Cl)c2)C(=O)O[C@@H]1C(N)=O` (some centres not stated), the cell count is 9820. With `O=C1SCN(Cc2ccccc2)CN1Cc1ccccc1` the figure was 8710; with `CC(=O)[C@H]1CCC2C3CC=C4C[C@@H](OC(=O)CCC(=O)O)CC[C@]4(C)C3CC[C@@]21C` (some centres not stated), 9360.
